Some test systems named below: NCI-H23 lung; NCI-H226 lung; NCI-H322M lung; HOP-62 NSCLC; NCI-H460 lung; HOP-92 NSCLC; NCI-H522 lung; A549/ATCC NSCLC; 786-0 renal; COLO 205 colon; DU-145 prostate; K-562 leukemia; MALME-3M melanoma; MDA-MB-231 breast; RXF 393 renal; SF-268 CNS; SF-295 CNS; SF-539 CNS; UACC-257 melanoma; M14 melanoma.
Assay in all cases: NCI-60 one-dose screen, 48 h (100 = growth as untreated, 0 = no growth, -100 = all killed)
What all share (conditions): 10 µM unless noted

Compounds without any hit were thinned out: in the full panel of roughly 83,000, 20% have a hit.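 Assay: single dose, 48 h. Readout: percent growth (0 = no net growth; negative = cell death). Active: <10.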 A number with no mark means an inactive call. Activity calls are given as the source filed them.

For `Nc1ccc([N+](=O)[O-])cc1N=C/C=C/c1ccccc1`, the growth was 76.9% in the experiment with NCI-H23 lung; 72% in the experiment on NCI-H226 lung; 87.8% in the experiment on NCI-H322M lung; 88% in the experiment on HOP-62 NSCLC; 54% in the experiment on NCI-H460 lung; 82.2% in the experiment on HOP-92 NSCLC. Moreover, the growth in the experiment on NCI-H522 lung was 10.8%; with A549/ATCC NSCLC it was 72.7%; in the experiment with 786-0 renal it was 78.6%; in the experiment on COLO 205 colon, 65.5%; with DU-145 prostate it was 77.4%; in the experiment with K-562 leukemia, 29.5%. Besides, the growth with MALME-3M melanoma is 138%; in the experiment on MDA-MB-231 breast, 47.6%; in the experiment with RXF 393 renal, 85.1%; in the experiment on SF-268 CNS, 51.4%; with SF-295 CNS, 109%; in the experiment on SF-539 CNS, 79%. For the same compound, the results for the growth in the experiment on UACC-257 melanoma and with M14 melanoma were 86.5% and 68.4%, respectively.

For `C=C1C(=O)O[C@H]2[C@H]1CC/C(Cn1cc(-c3cc(C(F)(F)F)cc(C(F)(F)F)c3)nn1)=C\CC[C@@]1(C)O[C@@H]21`, the growth with NCI-H23 lung is -58.6% (active); with NCI-H226 lung, -54.5% (active); in the experiment with NCI-H322M lung, -24.4% (active); in the experiment on HOP-62 NSCLC, -78.6% (active); in the experiment with NCI-H460 lung, -59.2% (active); with HOP-92 NSCLC, -95.1% (active). For the same compound, the growth with NCI-H522 lung was -76.7% (active); with A549/ATCC NSCLC, -85.3% (active); in the experiment with 786-0 renal, -86.5% (active); in the experiment with COLO 205 colon, -60.4% (active); in the experiment on DU-145 prostate, -90% (active); in the experiment with K-562 leukemia, -37.6% (active). Also, the growth in the experiment with MALME-3M melanoma was -88.5% (active); in the experiment on MDA-MB-231 breast, -75.7% (active); with RXF 393 renal, -90.9% (active); in the experiment with SF-268 CNS, -78.7% (active); in the experiment on SF-295 CNS, -67.4% (active); in the experiment on SF-539 CNS, -92.2% (active). In addition, the growth in the experiment with UACC-257 melanoma was -85.3% (active); in the experiment on M14 melanoma, -70.3% (active).

As for `O=C1/C(=C/c2ccc(C(F)(F)F)cc2)COc2ccc(O)cc21`, the growth with NCI-H23 lung was 98%; in the experiment with NCI-H226 lung, 107%; with NCI-H322M lung, 95.2%; in the experiment on HOP-62 NSCLC, 96.2%; with NCI-H460 lung it was 98.4%; with HOP-92 NSCLC, 82.4%. Moreover, the growth in the experiment on NCI-H522 lung was -13.6% (active); with A549/ATCC NSCLC, 87.1%; in the experiment on 786-0 renal, 80%; in the experiment with COLO 205 colon it was 90.7%; in the experiment with DU-145 prostate, 99.1%; in the experiment with K-562 leukemia it was 5.54% (active). The growth was 88.7% in the experiment with MALME-3M melanoma; 79.4% with MDA-MB-231 breast; 102% in the experiment on RXF 393 renal; 85.3% with SF-268 CNS; 99.1% in the experiment with SF-295 CNS; 86.7% in the experiment on SF-539 CNS. Further, the growth in the experiment with UACC-257 melanoma was 98.1%; with M14 melanoma, 85.6%.

On to `O=C1CCCc2nc3sc4c(=O)n(-c5ccccc5Cl)nnc4c3cc21`, for which the growth in the experiment with NCI-H23 lung is 101%; in the experiment with NCI-H226 lung, 89.1%; in the experiment with NCI-H322M lung, 101%; with HOP-62 NSCLC, 94.3%; in the experiment on NCI-H460 lung, 100%; in the experiment with HOP-92 NSCLC, 94.9%. For the same compound, the growth in the experiment on NCI-H522 lung was 74.5%; with A549/ATCC NSCLC it was 80%; with 786-0 renal, 86.6%; with COLO 205 colon, 105%; with DU-145 prostate it was 111%; in the experiment with K-562 leukemia, 102%. Moreover, the growth with MALME-3M melanoma is 102%; in the experiment with MDA-MB-231 breast it was 93.6%; with RXF 393 renal, 91.2%; in the experiment on SF-268 CNS it was 103%; with SF-295 CNS it was 95.1%; in the experiment on SF-539 CNS it was 103%. The growth was 85.3% with UACC-257 melanoma and 106% with M14 melanoma.

In the case of `CC(C)CN1CC(C(=O)Nc2ccc3c(c2)-c2ccccc2C3)CC1=O` (stereo not given), the growth in the experiment on NCI-H23 lung was 81% [50 µM]; in the experiment on NCI-H226 lung it was 64.9% [50 µM]; in the experiment on NCI-H322M lung it was 69.6% [50 µM]; with HOP-62 NSCLC it was 50.7% [50 µM]; in the experiment on NCI-H460 lung, 81.8% [50 µM]; in the experiment on HOP-92 NSCLC, 58.5% [50 µM]. Moreover, the growth with NCI-H522 lung was 51.3% [50 µM]; in the experiment with A549/ATCC NSCLC, 78.7% [50 µM]; with 786-0 renal, 70.7% [50 µM]; in the experiment with COLO 205 colon, 87.7% [50 µM]; with DU-145 prostate it was 80% [50 µM]; in the experiment on K-562 leukemia it was 64.7% [50 µM]. For the same compound, the growth in the experiment on MALME-3M melanoma is 58.7% [50 µM]; with MDA-MB-231 breast it was 55.9% [50 µM]; in the experiment with RXF 393 renal, 79.7% [50 µM]; in the experiment with SF-268 CNS, 60.8% [50 µM]; in the experiment on SF-295 CNS it was 76.1% [50 µM]; in the experiment with SF-539 CNS, 72% [50 µM]. In addition, the growth in the experiment with UACC-257 melanoma was 39.9% [50 µM]; in the experiment with M14 melanoma, 77.4% [50 µM].

Take `C/C(=N\Nc1nc(C)cs1)c1cc2ccccc2o1`: the growth is 86.9% with NCI-H23 lung; 76.7% in the experiment with NCI-H226 lung; 93.1% with NCI-H322M lung; 63.6% in the experiment on HOP-62 NSCLC; 95.6% in the experiment on NCI-H460 lung; 87.3% in the experiment on HOP-92 NSCLC. In addition, the growth with NCI-H522 lung was 66.3%; with A549/ATCC NSCLC it was 88%; in the experiment on 786-0 renal it was 104%; in the experiment on COLO 205 colon, 110%; in the experiment with DU-145 prostate it was 107%; in the experiment with K-562 leukemia, 78.4%. Also, the growth with MALME-3M melanoma was 93.8%; in the experiment with MDA-MB-231 breast, 79.9%; with RXF 393 renal it was 120%; in the experiment on SF-268 CNS it was 97.9%; in the experiment on SF-295 CNS, 94.7%; in the experiment on SF-539 CNS, 94.8%. In addition, the growth in the experiment with UACC-257 melanoma is 102%; in the experiment with M14 melanoma it was 95.4%.

Consider `Cc1cc(N2CCCCC2)nc(N2CCN(CC(=O)Nc3ccc4c(ccn4Cc4ccccc4)c3)CC2)n1`, for which the growth in the experiment on NCI-H23 lung is 59.2%; with NCI-H226 lung, 65.1%; in the experiment on NCI-H322M lung, 83%; in the experiment with HOP-62 NSCLC, 67.1%; in the experiment with NCI-H460 lung, 56.5%; in the experiment with HOP-92 NSCLC it was 23.6%. The growth in the experiment on NCI-H522 lung is 65.1%; in the experiment with A549/ATCC NSCLC it was 49.2%; with 786-0 renal it was 68.6%; in the experiment on COLO 205 colon, 48.2%; in the experiment on DU-145 prostate it was 79.6%; in the experiment with K-562 leukemia, 35.4%. For the same compound, the growth in the experiment with MALME-3M melanoma is 70.4%; with MDA-MB-231 breast it was 64.3%; in the experiment on RXF 393 renal, 36.2%; with SF-268 CNS it was 80.5%; in the experiment on SF-295 CNS it was 42.9%; in the experiment on SF-539 CNS, 80.3%. Also, the growth is 71% in the experiment on UACC-257 melanoma and 50.9% in the experiment with M14 melanoma.
